Measured values from the supplement of paper PMC3334620.
The full ranking holds about 33,000 sequences; the median of “E-score (-0.5 to 0.5)” is about -0.0059, and the highest 2% start at about 0.26. The list comes from a sample in which the highest values are over-represented; it also holds similar and randomly drawn sequences.

Biological target: T1, Cin5 (UniProt P40917)
T1 sequence: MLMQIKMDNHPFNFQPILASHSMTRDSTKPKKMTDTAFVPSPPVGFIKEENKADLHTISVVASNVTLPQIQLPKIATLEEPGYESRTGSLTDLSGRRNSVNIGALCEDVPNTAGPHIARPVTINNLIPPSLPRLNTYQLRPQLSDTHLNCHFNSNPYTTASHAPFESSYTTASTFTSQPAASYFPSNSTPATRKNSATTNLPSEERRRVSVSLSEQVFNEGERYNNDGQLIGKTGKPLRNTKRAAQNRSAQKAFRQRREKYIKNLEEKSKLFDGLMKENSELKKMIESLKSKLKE
Assay: PBM E-score (8-mer binding enrichment) (E-score (-0.5 to 0.5)); higher = stronger / more preferred TF binding
Conditions: protein concentration: 100 nM; construct: GST-full length
Method: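 Universal 'all 10-mer' protein binding microarrays (Agilent AMADID 015681) probed with GST-tagged S. cerevisiae TFs (full-length or DBD) made by in vitro transcription/translation (PURExpress), about 100-200 nM. Bound TF was detected with fluorescent anti-GST. Each ungapped 8-mer (which stands for itself and its reverse complement) is scored by the PBM enrichment score (E-score), a modified Wilcoxon-Mann-Whitney statistic from -0.5 to +0.5, computed with the Universal PBM Analysis Suite. Scale: above 0.35 generally sequence-specific binding.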

| Sequence | PBM E-score |
| --- | --- |
| ACATAGAG | -0.0918 |
| ACGGAACA | 0.2 |
| CGTCTGAA | -0.133 |
| CCTTAACG | -0.0146 |
| ACTAATTA | 0.228 |
| CCTATTAC | 0.0787 |
| CGCGCTTA | 0.297 |
| GCTAATAC | 0.153 |
| ATTACATG | 0.297 |
| ACTAATAA | 0.221 |
| AAAATTAA | 0.105 |
| GATGGTAA | -0.0229 |
| GTTTGGTA | 0.296 |
| ACCAACGC | -0.0288 |
| GCTCCGCA | -0.16 |
| GGTATTAC | 0.271 |
| CTATCAAA | 0.199 |
| CGGCCGTC | -0.125 |
| ATATGATC | 0.258 |
| AAAGCGTC | -0.113 |
| GACCGCGA | -0.129 |
| CTGACGTC | 0.035 |
| CAGATGAG | 0.0638 |
| CTCGCTGA | -0.0383 |
| GAAGAACA | 0.215 |

| Sequence | PBM E-score |
| --- | --- |
| ATAATACG | 0.213 |
| GTTAATCA | 0.239 |
| ACATTCGA | 0.0628 |
| GCTCAAAA | -0.00649 |
| GCCTAAGC | -0.181 |
| ATTACAAA | 0.306 |
| CGGACTTC | -0.131 |
| AGATAACT | 0.159 |
| ATCAATTA | 0.317 |
| GGCGGAAA | 0.088 |
| CCATCACG | -0.0302 |
| TACCTTCA | -0.0369 |
| CGCGAATC | 0.0184 |
| ATATATAT | 0.146 |
| TCACATAA | 0.31 |
| GAACAATA | 0.229 |
| ATGGAACA | -0.0505 |
| AAAAGAAT | 0.257 |
| ACCGGCGC | 0.0762 |
| AAGCTTAT | 0.231 |
| GGGACCAC | -0.174 |
| ATCGACTG | 0.101 |
| GTAGATTA | 0.232 |
| CACTGCCA | -0.0785 |
| CGCGCTAC | 0.029 |

| Sequence | PBM E-score |
| --- | --- |
| CAATACAG | 0.0431 |
| ATTAGTTA | 0.315 |
| CTCTTACA | 0.0444 |
| GATTAAGA | 0.104 |
| AAGCCTGG | -0.072 |
| AATTTAGA | 0.0855 |
| CAGCTTAA | 0.0109 |
| CTGCCCAC | -0.151 |
| CAACAGTA | 0.0302 |
| CTAAATTA | 0.258 |
| CCACTTAA | 0.0597 |
| AAGGTTAA | 0.0178 |
| GTTACATA | 0.266 |
| CAATTCCA | 0.0576 |
| ATAAGCGG | 0.206 |
| ACTTAACA | 0.0535 |
| ATTGGGTA | 0.0825 |
| CCTTGCAC | -0.0869 |
| AAAGCTAC | -0.0407 |
| ACGTAACC | 0.262 |
| TATTCGAA | 0.0697 |
| ATTATGTC | 0.27 |
| AGTAAGCG | 0.354 |
| GGTATTTA | 0.0824 |
| AAATAGAC | 0.143 |

| Sequence | PBM E-score |
| --- | --- |
| TGACTCCA | -0.17 |
| ACAACATA | 0.268 |
| GTATATAA | 0.222 |
| ATGTATTA | 0.233 |
| GAAATGTA | 0.143 |
| GTGATCGA | 0.273 |
| ATCAAACA | 0.274 |
| ATATATAG | 0.26 |
| CTAAGTAA | 0.0623 |
| ACCACCTG | -0.0268 |
| CAAGCGCA | 0.323 |
| CATAGTAC | 0.0648 |
| GAGCCGGA | -0.178 |
| GAAGCGAA | -0.0046 |
| ATAACGAC | 0.238 |
| CTAGTAAA | 0.165 |
| CGATTTAG | 0.182 |
| CATTTTAC | 0.263 |
| AATTACTA | 0.212 |
| GTGCCGTA | 0.0613 |
| ATTTGTTA | 0.179 |
| ACCCCGGA | -0.00022 |
| CCCAAGGC | -0.0737 |
| AATTAGAT | 0.294 |
| CATACGTA | 0.242 |

| Sequence | PBM E-score |
| --- | --- |
| CAGCAAAG | -0.0276 |
| ATAAAGTG | 0.149 |
| GCTTCTAA | -0.109 |
| CTGTCATA | 0.0932 |
| ATTAATCC | 0.18 |
| AGGTCCTC | -0.134 |
| ATTAATAG | 0.272 |
| TACTTGCA | 0.141 |
| AAATAAAT | 0.246 |
| CAATCAAA | 0.151 |
| AGTGCTTA | 0.199 |
| CGCACGGC | 0.001 |
| CGCCAAAC | -0.072 |
| ATACAACA | 0.272 |
| CTTTAATA | 0.122 |
| ATTTCCTC | 0.09 |
| CCGAAAGC | -0.328 |
| CATATTAG | 0.16 |
| ATGCTATC | -0.00354 |
| ATTACTAA | 0.334 |
| GAAGTGAA | 0.202 |
| TCGATGCA | 0.152 |
| ATGATAAG | 0.204 |
| AGCGTCAG | -0.124 |
| CACCAGCG | -0.0689 |

| Sequence | PBM E-score |
| --- | --- |
| AAAAGGAC | 0.0428 |
| GAATAATA | 0.291 |
| CAACATAC | 0.125 |
| CTACAAAC | 0.043 |
| TACCACCA | -0.0388 |
| GTGGAGGA | -0.0744 |
| CTCTAAAA | -0.125 |
| AACCCATA | 0.29 |
| AGTATTTA | 0.0905 |
| ACGATTAC | 0.295 |
| CTTAGATC | -0.0574 |
| AGGTGGTA | 0.0927 |
| CATTAACG | 0.0883 |
| GTACGTAC | -0.00455 |
| ACAACATC | 0.0575 |
| CGGCACCG | 0.00123 |
| ATCTGGGC | -0.0822 |
| CCCCATCC | 0.00185 |
| AATATTAA | 0.304 |
| CCGATTAA | 0.117 |
| ATAGATAC | 0.224 |
| GATCTCAA | 0.112 |
| ATACTAAG | 0.012 |
| CACTGAAC | 0.0413 |
| AAACCGCA | -0.142 |

| Sequence | PBM E-score |
| --- | --- |
| GCACTGAA | -0.0379 |
| CCCTAGAC | -0.112 |
| ATAGGCCG | -0.185 |
| AACCGAAC | -0.0782 |
| CCCATTCA | 0.214 |
| TACATACA | 0.238 |
| ACTTCGCC | 0.0471 |
| ACAAGACT | -0.039 |
| ATTACCTA | 0.349 |
| ATTACGAA | 0.295 |
| ACATTATC | 0.289 |
| ACAATACA | 0.144 |
| CATCCCAA | 0.0478 |
| TTCTCAAA | 0.15 |
| CAGATTCC | -0.0124 |
| ATTCATTC | 0.299 |
| ATTCCACG | 0.0808 |
| GTATAAGA | 0.0464 |
| CCTCCGAG | -0.16 |
| ACTGTTGA | -0.0374 |
| CAGTAACC | -0.021 |
| CAGCTAAG | -0.252 |
| GAAACTAA | 0.0253 |
| CCCGGAGG | -0.377 |
| CAACGGTA | -0.181 |

| Sequence | PBM E-score |
| --- | --- |
| TCGTCGAA | -0.161 |
| GTAGGGAA | 0.00147 |
| GCGTGGAA | 0.106 |
| ACGAACGG | 0.0374 |
| ATTGTTAA | 0.0779 |
| CGGGTAGC | -0.214 |
| CTCTGATC | -0.162 |
| AAATATAT | 0.295 |
| CTTAGTGA | 0.0718 |
| CGGGCCTC | 0.0182 |
| ATTACAAT | 0.153 |
| AAATTAGA | 0.206 |
| GAGAACAC | 0.047 |
| GAAATATA | 0.287 |
| AATTCGCC | 0.154 |
| GTCACACA | 0.0464 |
| AGTAATCC | 0.243 |
| CCATAAGC | 0.215 |
| GTAAATAA | 0.189 |
| GAATCAAA | 0.142 |
| CCTAATCG | 0.155 |
| ACGTCAGT | -0.12 |
| AAAACTAA | 0.275 |
| AAAATATA | 0.159 |
| GTCGCGAC | 0.317 |

| Sequence | PBM E-score |
| --- | --- |
| GTAATCAC | 0.321 |
| CATGATGA | 0.173 |
| GTCACGCA | 0.0339 |
| CGCAGCGC | -0.138 |
| AAGGTATA | -0.0348 |
| GTACTTCA | 0.279 |
| GGTATGAA | 0.126 |
| GGATATGA | 0.0996 |
| ATACAGGG | 0.121 |
| CATCTGCC | -0.0681 |
| AATGCTTA | 0.276 |
| CATATATA | 0.322 |
| CCCTATGA | -0.066 |
| ATACAATC | 0.162 |
| AACACTCA | 0.182 |
| ACATATTA | 0.266 |
| ACGTATTA | 0.298 |
| GATTAGTA | 0.254 |
| AATGCAAC | 0.0401 |
| CCACCGTA | -0.049 |
| AGTGATTA | 0.275 |
| AAGCCGCG | -0.0409 |
| ACGGAAAT | 0.305 |
| AATGCAAA | 0.275 |
| GCGGTGGA | 0.0809 |
